# Values joined by “and” are separate entries in the source; they are usually repeats but may differ in a detail not shown here. Identical values can stand only once. Inconclusive results are not listed. For some of these results: Potency and affinity values are given separately. Active and inactive are the calls of the source.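 The calls were made as follows, unless noted: active = thallium flux through the channel raised or lowered by more than 3 SD from vehicle-only wells, actives on both sides; inactive = the rest.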
# Legend:
# [1] = molecular target: ATP-dependent translocase ABCB1 (Homo sapiens) (UniProt P08183); experiment: P-glycoprotein substrate transport blockade – cell-based (AID 377; in the data active = fluorescence slope change above about 50%); conditions: MDR1-expressing cells, fluorescent substrate accumulation slope; stronger effect = higher value; concentration not given here
# [2] = blockers of polyQ-driven CASP3 activation – cell-based (AID 1583); conditions: polyglutamine-induced caspase-3 activation, cell assay; stronger effect = higher value;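 tested at 10 µM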
# [3] = glutamate transport activators, MN-1 cells, MN-1 cell line (AID 1612); conditions: MN-1 motor neuron cells, stronger effect = higher value;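 also: tested at 1 µM final; 0% = mean of DMSO vehicle wells on each plate; positive means more glutamate uptake than control and negative means less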
# [4] = 75Q-TubH aggregate inhibition, S. cerevisiae, yeast (AID 1616); conditions: S. cerevisiae 75Q-TubH polyglutamine aggregation suppression; stronger effect = higher value
# [5] = compounds altering viability of human ES cells (AID 493140; call rule not given here;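 also: cells exposed to compounds for four days before counting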); conditions: human embryonic stem cell survival screen; stronger effect = higher value
# [6] = compounds altering circadian rhythm period length – cell-based, LOPAC library, luminescence reporter (AID 2774; call rule not given here;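 also: values are relative to mean of DMSO wells on each plate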); conditions: circadian reporter cells, at 7 µM, actives lie on both sides
# [7] = tested on: Hepatitis C virus NS3 helicase; experiment: blockers of NS3h binding to ssDNA – biochemical, fluorescence polarization, LOPAC1280 library, primary screen (AID 687035; in the data active = inhibition above about 37%); conditions: Purified HCV NS3 helicase, Cy5-dT15 ssDNA binding fluorescence polarization; stronger effect = higher value; concentration not given here
# [8] = compounds altering Cy5-DNA-NS3h complex signal – biochemical, LOPAC1280, artefact control for HCV NS3 helicase inhibitor project (AID 687037; call rule not given here); conditions: Cy5-DNA-NS3h complex fluorescence interference counterscreen
# [9] = tested on: Aerobactin synthetase IucA (Klebsiella pneumoniae, hypervirulent); experiment: biochemical IucA inhibition screen of LOPAC library by absorbance (AID 1346212; call rule not given here;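 also: 100% = no compound wells and 0% = no enzyme wells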); conditions: IucA enzyme assay, absorbance (OD) readout; stronger effect = lower value;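 tested at 8 µM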
# [10] = blockers of cellular phospholipid synthesis – cell-based, LOPAC library, screen 4, primary screen (AID 1347384; call rule not given here); conditions: animal cells, phospholipid biosynthesis inhibition screen; at 10 µM
# [11] = restoration of touch response, mutant HTT neurons – whole organism, C. elegans mechanosensory neurons, N-terminal huntingtin (AID 1599); conditions: C. elegans polyQ-huntingtin mechanosensory neurons, stronger effect = higher value
# [12] = modulation of C. elegans fzo-1 (AID 1259413; call rule not given here;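 also: fzo-1 mutant C. elegans worms in liquid wells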); conditions: C. elegans fzo-1 modulator screen, mean read-out; stronger effect = higher value
# F380Y = experiment: BK channel mutant inhibitors and activators – cell-based, U2OS BacMam, thallium flux, beta subunits, selectivity assay, profiling panel (AID 1259406); conditions: U2OS BacMam BK variants, at 30 µM;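 also: initial slope of Thallos dye fluorescence rise after thallium is added; log ratio against the mean of 0.3% DMSO vehicle wells on the same plate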
# F380Y/beta1 = experiment: as above; conditions: U2OS BacMam BK variants, at 30 µM
# F380Y/beta2Delta = experiment: as above; conditions: U2OS BacMam BK variants, at 30 µM
# R275C = experiment: as above; conditions: U2OS BacMam BK variants, at 30 µM
# R275C/beta1 = experiment: as above; conditions: U2OS BacMam BK variants, at 30 µM
# R275C/beta2Delta = experiment: as above; conditions: U2OS BacMam BK variants, at 30 µM
# R275C/Slo1WT/beta2 = experiment: as above; conditions: U2OS BacMam BK variants, at 30 µM
# [13] = GFP-Q80 aggregate reduction, neuronal-like cells, cell-based, NGF-treated PC12, GFPQ80 (AID 1614); conditions: PC12 NGF-treated GFP-polyQ80 inclusion reduction;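 also: lower means fewer inclusions and 0 means no inclusions at all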
# Sequence of ATP-dependent translocase ABCB1 (Homo sapiens) (P08183 whole entry, looked up): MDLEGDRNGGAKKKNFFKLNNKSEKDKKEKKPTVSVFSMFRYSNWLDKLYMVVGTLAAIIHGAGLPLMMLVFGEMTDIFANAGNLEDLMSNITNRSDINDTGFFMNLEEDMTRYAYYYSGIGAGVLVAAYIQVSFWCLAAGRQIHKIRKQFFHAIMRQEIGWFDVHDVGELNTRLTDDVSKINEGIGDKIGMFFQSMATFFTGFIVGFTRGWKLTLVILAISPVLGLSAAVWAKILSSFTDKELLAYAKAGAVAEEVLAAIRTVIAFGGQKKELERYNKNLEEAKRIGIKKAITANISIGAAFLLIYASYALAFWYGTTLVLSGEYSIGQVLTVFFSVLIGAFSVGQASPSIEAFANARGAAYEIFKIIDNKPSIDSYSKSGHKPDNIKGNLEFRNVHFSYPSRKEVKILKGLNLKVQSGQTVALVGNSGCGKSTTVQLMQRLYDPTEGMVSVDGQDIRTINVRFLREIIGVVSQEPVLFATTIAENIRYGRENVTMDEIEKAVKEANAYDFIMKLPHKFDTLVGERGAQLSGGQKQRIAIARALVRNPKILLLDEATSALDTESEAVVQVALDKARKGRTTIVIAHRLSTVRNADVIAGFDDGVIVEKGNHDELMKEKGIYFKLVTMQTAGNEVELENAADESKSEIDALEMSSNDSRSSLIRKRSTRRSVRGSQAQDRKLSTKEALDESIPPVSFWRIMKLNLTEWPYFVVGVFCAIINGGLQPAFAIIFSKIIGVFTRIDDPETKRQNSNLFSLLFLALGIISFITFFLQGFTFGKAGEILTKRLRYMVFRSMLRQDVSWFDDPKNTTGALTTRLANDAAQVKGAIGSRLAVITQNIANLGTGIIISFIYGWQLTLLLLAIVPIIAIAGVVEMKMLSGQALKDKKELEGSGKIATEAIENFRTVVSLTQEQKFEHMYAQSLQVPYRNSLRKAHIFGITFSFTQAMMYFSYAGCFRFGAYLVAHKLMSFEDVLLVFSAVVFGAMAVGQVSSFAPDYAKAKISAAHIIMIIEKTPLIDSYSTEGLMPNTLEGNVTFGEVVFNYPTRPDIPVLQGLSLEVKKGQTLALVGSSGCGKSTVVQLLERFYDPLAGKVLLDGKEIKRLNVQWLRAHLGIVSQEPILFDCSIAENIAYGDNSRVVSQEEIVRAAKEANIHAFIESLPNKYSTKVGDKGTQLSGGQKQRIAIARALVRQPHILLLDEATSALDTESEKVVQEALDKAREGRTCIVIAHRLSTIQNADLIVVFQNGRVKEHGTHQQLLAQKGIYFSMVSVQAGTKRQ
smiles,measurement,setting,value
Clc1ccc(C(OCCN2CCCCC2)c2ccccc2)cc1 (configuration not stated),fluorescence slope change,[1],54.5% (active)
same,inhibition,[2],4.2%
same,glutamate uptake change,[3],29.4%
same,aggregation suppression score,[4],1.4
same,survival,[5],3.58 (inactive)
C=C(C)[C@H]1CN[C@H](C(=O)O)[C@H]1CC(=O)O,period change,[6],0.025 h (inactive)
same,inhibition,[7],-3% (inactive)
same,fluorescence ratio (interference),[8],1 (inactive)
same,remaining activity,[9],119% (inactive)
same,outcome,[10],inactive
NCCc1cc(O)c(O)cc1O,inhibition,[2],18.9%
same,rescue above control,[11],-4.94
same,glutamate uptake change,[3],-13.1%
same,aggregation suppression score,[4],1.41
CCCCCCCCCCCCCCCC[N+](C)(C)C,inhibition,[2],66.5%
same,rescue above control,[11],0
same,glutamate uptake change,[3],-41.1%
same,aggregation suppression score,[4],-0.0208
CNCC(O)c1ccc(O)cc1 (configuration not stated),period change,[6],-0.045 h (inactive)
same,survival,[5],2.92 (inactive)
same,inhibition,[7],-2% (inactive)
same,fluorescence ratio (interference),[8],1 (inactive)
same,mean signal,[12],258 (inactive)
same,outcome,[10],inactive
same,log fold change Tl+ flux,F380Y,-0.0218 (inactive)
same,log fold change Tl+ flux,F380Y/beta1,-4.2e-05 (inactive)
same,log fold change Tl+ flux,F380Y/beta2Delta,0.0172 (inactive)
same,log fold change Tl+ flux,R275C,-0.0246 (inactive)
same,log fold change Tl+ flux,R275C/beta1,0.022 (inactive)
same,log fold change Tl+ flux,R275C/beta2Delta,0.0197 (inactive)
same,log fold change Tl+ flux,R275C/Slo1WT/beta2,0.0309 (inactive)
c1ccc2c(c1)Nc1ccccc1S2,mean signal,[12],265 (inactive)
same,log fold change Tl+ flux,F380Y,-0.0351 (inactive)
same,log fold change Tl+ flux,F380Y/beta1,0.0323 (inactive)
same,log fold change Tl+ flux,F380Y/beta2Delta,0.033 (inactive)
same,log fold change Tl+ flux,R275C,-0.041 (inactive)
same,log fold change Tl+ flux,R275C/beta1,0.0203 (inactive)
same,log fold change Tl+ flux,R275C/beta2Delta,-0.0792 (inactive)
same,log fold change Tl+ flux,R275C/Slo1WT/beta2,0.00584 (inactive)
Oc1cccc2cccnc12,inhibition,[2],-67%
same,rescue above control,[11],8.29
same,glutamate uptake change,[3],53.7%
same,aggregation suppression score,[4],0.00802
CN[C@@H](C)[C@H](O)c1ccccc1,period change,[6],-0.07 h (inactive)
O=C(O)C(Cl)Cl,mean signal,[12],259 (inactive)
same,log fold change Tl+ flux,F380Y,-0.0365 (inactive)
same,log fold change Tl+ flux,F380Y/beta1,-0.0051 (inactive)
same,log fold change Tl+ flux,F380Y/beta2Delta,-0.00825 (inactive)
same,log fold change Tl+ flux,R275C,-0.098 (inactive)
same,log fold change Tl+ flux,R275C/beta1,0.0188 (inactive)
same,log fold change Tl+ flux,R275C/beta2Delta,-0.00393 (inactive)
same,log fold change Tl+ flux,R275C/Slo1WT/beta2,-0.0385 (inactive)
CCOC(=O)c1cncn1C(C)c1ccccc1 (configuration not stated),survival,[5],6.08 (inactive)
same,log fold change Tl+ flux,F380Y,-0.00492 (inactive)
same,log fold change Tl+ flux,F380Y/beta1,0.00176 (inactive)
same,log fold change Tl+ flux,F380Y/beta2Delta,0.0219 (inactive)
same,log fold change Tl+ flux,R275C,-0.00746 (inactive)
same,log fold change Tl+ flux,R275C/beta1,0.0125 (inactive)
same,log fold change Tl+ flux,R275C/beta2Delta,0.0301 (inactive)
same,log fold change Tl+ flux,R275C/Slo1WT/beta2,-0.0322 (inactive)
CN1C(=O)COc2c(C(=O)NC3CN4CCC3CC4)cc(Cl)cc21 (configuration not stated),mean signal,[12],219 (inactive)
same,log fold change Tl+ flux,F380Y,0.054 (inactive)
same,log fold change Tl+ flux,F380Y/beta1,0.0287 (inactive)
same,log fold change Tl+ flux,F380Y/beta2Delta,0.0242 (inactive)
same,log fold change Tl+ flux,R275C,-0.0315 (inactive)
same,log fold change Tl+ flux,R275C/beta1,0.0279 (inactive)
same,log fold change Tl+ flux,R275C/beta2Delta,-0.00752 (inactive)
same,log fold change Tl+ flux,R275C/Slo1WT/beta2,-0.0098 (inactive)
COc1cc(N)c(Cl)cc1C(=O)NC1CN2CCC1CC2 (configuration not stated),mean signal,[12],253 (inactive)
O=P1(NCCCl)OCCCN1CCCl (configuration not stated),survival,[5],3.83 (inactive)
CN[C@@H]1C[C@@H](c2ccc(Cl)c(Cl)c2)c2ccccc21,period change,[6],0.04 h (inactive)
same,inhibition,[7],-2% (inactive)
same,fluorescence ratio (interference),[8],0.9 (inactive)
same,mean signal,[12],207 (inactive)
same,remaining activity,[9],107% (inactive)
same,outcome,[10],inactive
same,log fold change Tl+ flux,F380Y,0.0202 (inactive)
same,log fold change Tl+ flux,F380Y/beta2Delta,0.44 (active)
same,log fold change Tl+ flux,R275C,-0.12 (active)
same,log fold change Tl+ flux,R275C/beta1,0.445 (active)
same,log fold change Tl+ flux,R275C/beta2Delta,0.134 (active)
CC[C@]1(O)CC[C@H]2[C@@H]3CCC4=CCCC[C@@H]4[C@H]3CC[C@@]21C,log fold change Tl+ flux,F380Y,0.0652 (inactive)
same,log fold change Tl+ flux,F380Y/beta1,-0.128 (active)
same,log fold change Tl+ flux,F380Y/beta2Delta,-0.0162 (inactive)
same,log fold change Tl+ flux,R275C,0.0162 (inactive)
same,log fold change Tl+ flux,R275C/beta1,0.231 (active)
same,log fold change Tl+ flux,R275C/beta2Delta,0.196 (active)
same,log fold change Tl+ flux,R275C/Slo1WT/beta2,0.0508 (inactive)
NN=C(N)N,period change,[6],-0.015 hour (inactive) and -0.1 hour (inactive)
same,inhibition,[7],-1% (inactive) and -5% (inactive)
same,fluorescence ratio (interference),[8],1 (inactive) and 0.9 (inactive)
same,remaining activity,[9],111% (inactive) and 119% (inactive)
same,outcome,[10],inactive
CN(C)C(=O)Oc1cc(OC(=O)N(C)C)cc(C(O)CNC(C)(C)C)c1 (configuration not stated),fluorescence slope change,[1],19% (inactive)
same,survival,[5],12.5 (inactive)
C=C1C[C@@H]2[C@H](CC[C@]3(C)C(=O)CC[C@@H]23)[C@@]2(C)C=CC(=O)C=C12,log fold change Tl+ flux,F380Y,-0.00852 (inactive)
same,log fold change Tl+ flux,F380Y/beta1,0.059 (inactive)
same,log fold change Tl+ flux,F380Y/beta2Delta,0.0277 (inactive)
same,log fold change Tl+ flux,R275C,-0.00349 (inactive)
same,log fold change Tl+ flux,R275C/beta1,0.0308 (inactive)
same,log fold change Tl+ flux,R275C/beta2Delta,0.00258 (inactive)
same,log fold change Tl+ flux,R275C/Slo1WT/beta2,0.0155 (inactive)
CC1(C)C(C=C(Cl)Cl)C1C(=O)OC(C#N)c1cccc(Oc2ccccc2)c1 (configuration not stated),survival,[5],64.8 (inactive)
CN1CCN(C(=O)O[C@H]2c3nccnc3C(=O)N2c2ccc(Cl)cn2)CC1,mean signal,[12],290 (active)
same,log fold change Tl+ flux,F380Y,-0.0134 (inactive)
same,log fold change Tl+ flux,F380Y/beta1,-0.0113 (inactive)
same,log fold change Tl+ flux,F380Y/beta2Delta,0.0361 (inactive)
same,log fold change Tl+ flux,R275C,0.0376 (inactive)
same,log fold change Tl+ flux,R275C/beta1,0.0325 (inactive)
same,log fold change Tl+ flux,R275C/beta2Delta,0.0513 (inactive)
same,log fold change Tl+ flux,R275C/Slo1WT/beta2,-0.0138 (inactive)
Nc1ccncc1,inhibition,[2],-15.5%
same,rescue above control,[11],26.7
same,glutamate uptake change,[3],-9.57%
same,inclusion score,[13],2
same,aggregation suppression score,[4],1.23
same,period change,[6],0.07 h (inactive)
same,inhibition,[7],-4% (inactive)
same,fluorescence ratio (interference),[8],0.9 (inactive)
same,remaining activity,[9],103% (inactive)
same,outcome,[10],inactive
C#CCN(C)[C@H](C)Cc1ccccc1,fluorescence slope change,[1],-18.7% (inactive)
same,survival,[5],12.8 (inactive)
same,mean signal,[12],258 (inactive)
same,log fold change Tl+ flux,F380Y,0.00891 (inactive)
same,log fold change Tl+ flux,F380Y/beta1,0.0474 (inactive)
same,log fold change Tl+ flux,F380Y/beta2Delta,-0.0258 (inactive)
same,log fold change Tl+ flux,R275C,-0.00358 (inactive)
same,log fold change Tl+ flux,R275C/beta1,0.0188 (inactive)
same,log fold change Tl+ flux,R275C/beta2Delta,-0.0448 (inactive)
same,log fold change Tl+ flux,R275C/Slo1WT/beta2,-0.00101 (inactive)
CN1C(=O)CN=C(c2ccccc2)c2cc([N+](=O)[O-])ccc21,mean signal,[12],228 (inactive)
same,log fold change Tl+ flux,F380Y,0.0275 (inactive)
same,log fold change Tl+ flux,F380Y/beta1,-0.0526 (inactive)
same,log fold change Tl+ flux,F380Y/beta2Delta,0.0676 (inactive)
same,log fold change Tl+ flux,R275C,-0.00261 (inactive)
same,log fold change Tl+ flux,R275C/beta1,-0.0104 (inactive)
same,log fold change Tl+ flux,R275C/beta2Delta,0.0315 (inactive)
same,log fold change Tl+ flux,R275C/Slo1WT/beta2,0.0318 (inactive)
CCN(CC)CCOC(=O)C(O)(c1ccccc1)c1ccccc1,mean signal,[12],281 (inactive)
same,log fold change Tl+ flux,F380Y,0.0198 (inactive)
same,log fold change Tl+ flux,F380Y/beta1,-0.00425 (inactive)
same,log fold change Tl+ flux,F380Y/beta2Delta,0.0439 (inactive)
same,log fold change Tl+ flux,R275C,-0.0214 (inactive)
same,log fold change Tl+ flux,R275C/beta1,-0.0156 (inactive)
same,log fold change Tl+ flux,R275C/beta2Delta,0.0436 (inactive)
same,log fold change Tl+ flux,R275C/Slo1WT/beta2,-0.00361 (inactive)
COc1ccc(C(=O)N2CCCC2=O)cc1,inhibition,[2],15.7%
same,rescue above control,[11],2.57
same,glutamate uptake change,[3],5.51%
same,inclusion score,[13],2
same,aggregation suppression score,[4],1.16
same,period change,[6],-0.01 h (inactive)
same,inhibition,[7],-3% (inactive)
same,fluorescence ratio (interference),[8],0.9 (inactive)
same,remaining activity,[9],122% (inactive)
same,outcome,[10],inactive

# Source: PubChem BioAssay
